Screening data: PubChem, National Center for Advancing Translational Sciences (NCATS)
Hits are enriched below; roughly 3.1% of the tested compounds scored in any of these assays.
S16 viability – toxic to S16 Pmp22-F2sN Schwann cells. S16 Pmp22-F2sN Schwann cells viability, CellTiter-Glo, 24 h. Potency, µM (titrated, usually from 57.5 µM), for inactives: at the highest dose activity change, negative = cytotoxicity, usual class: cytotoxic. 43,000 tested, 0.48% active. AID 1508642; further: nearly all actives have a fitted effect of over 65% in size
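Rat S16 Schwann reporter line, 24 h treatment with library compounds delivered at 23 nL per well. Cell viability by CellTiter-Glo luminescence.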
PMP22 txn prim – PMP22 gene transcription modulation | AID 1508649 | 43,000 tested, 2% active | Potency, µM (doses to about 57.5 µM), for inactives: at the highest dose activity change, negative = inhibition, hits mostly inhibitors | S16 Pmp22-F2sN Schwann cells (luciferase reporters placed in the Pmp22 gene), FLuc/NLuc coincidence luminescence, 24 h; active means clear falling dose curves in both reporters; inconclusive means both reporters move, but less clearly or upward; inactive means either reporter flat; the % is the NLuc reporter signal
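qHTS, 1536-well. Cells seeded, compounds added by pin tool, 24 h 37C. Nano-Glo reagent 1 (lysis/FLuc), 10 min RT, read; Stop&Glo, 10 min RT, read NLuc.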
pS6 MEF inh – reduces mTORC1 signaling in Tsc2 and p53 null MEF cells; Tsc2-/- p53-/- MEF, phospho-rpS6 immunofluorescence/PI, 24 h; Potency, µM (doses to about 38.3 µM), for the others: top-dose activity change, negative = inhibition, actives largely listed as inhibitors; 44,000 tested, 0.78% active;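 further: plate controls were DMSO for no effect and rapamycin for full effect; nearly all actives have a fitted effect of over 50% in size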
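Readout is phospho-S6 Alexa 488 signal normalized to PI per well, reported as % active cells with thresholds set from rapamycin (7.5 nM) and DMSO controls. Cells: Tsc2-/-, p53-/- MEFs, 24 hrs compound at 37 C; PI cell number serves as viability.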
p53null 39C tox – selectivity test: cytotoxicity in p53 null cells, nonpermissive temperature; H1299 p53-null (neo) cells, 39C, ATPlite viability, 24 h; Potency, µM (top dose mostly 46.1 µM), for inactives: at the top dose activity, negative = cell killing, actives largely listed as cytotoxic; 55,000 tested, 0.97% active;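 further: 0% = DMSO only and -100% = full killing by 100 µM tamoxifen; nearly all actives have a fitted effect of over 50% in size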
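Luminescent ATP signal reported cell survival after H1299 lines (neo, p53 null; or p53 A138V) received up to 46 uM compound and 24 hr incubation at 39C.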
p53null 32C tox – p53 null cell cytotoxicity, permissive temperature. 55,000 tested, 0.62% active. H1299-neo p53 null cells, ATP luminescence, 24 h, 32C. Potency, µM (titrated, usually from 46.1 µM), for the others: at the top dose activity change, negative = cytotoxicity, usual class: cytotoxic;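 further: 0% = DMSO only and -100% = full killing by 100 µM tamoxifen; nearly all actives have a fitted effect of over 55% in size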
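H1299-neo, 600 cells/well; overnight 37C; cpd up to 46 uM, 24 h at 32C; ATPlite luminescence after 20 min RT; normalized to DMSO (0%) and tamoxifen 100 uM (100% kill); Hill-fit AC50.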
OvCa metastasis – ovarian cancer metastasis inhibition, 3D TME model. SKOV3ip1-GFP adhesion/invasion on 3D omental model, fluorescence. Potency, µM (top dose mostly 45.8 µM), without a hit: at the top dose activity change, negative = inhibition, hits mostly inhibitors. 46,000 tested, 0.1% active;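 further: plate controls were DMSO wells for no effect and tomatine positive control wells for full effect; nearly all actives have a fitted effect of over 65% in size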
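A 3D layer of primary human omental fibroblasts, mesothelial cells, fibronectin and collagen I, grown 48 hr, received SKOV3ip1-GFP cells in serum-free medium plus compounds at 0.36-46 umol/L. After 2 hr RT and 16 hr 37 C, fixed adherent GFP cells were counted; normalized to DMSO and tomatine.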
* = called active by the depositor; i = inactive; ? = inconclusive; / = no result given; [ ] = remark or other dose. Unless noted, the call rests on the fitted dose curve; in most records, active means well fitted curve in the direction sought with a large enough effect; inconclusive means small, poorly fitted or top-dose-only effect, or another doubt; inactive means no such curve, though single readings can be large; an effect the other way counts as inactive or inconclusive. Unless noted, on the % scale 0 is the no-effect control and ±100 the full control effect; potency means the concentration at half of the fitted maximal effect.

SMILES	S16 viability	PMP22 txn prim	pS6 MEF inh	p53null 39C tox	p53null 32C tox	OvCa metastasis
O=C(CC12CC3CC(CC(C3)C1)C2)Nc1cccc2nc(NCCNCCO)ccc12	/	/	/	/	/	16.5%
COc1cccc(NC(=O)Nc2cc(-c3cn4cccnc4n3)ccc2OC)c1	2.5%	?	-4.6%	7.94µM*	15.8µM*	i
COc1ccc(CC2SC(=O)NC2=O)cc1C(=O)NCc1ccc(C(F)(F)F)cc1 (configuration not stated)	/	/	/	/	/	1.5%
O=C(Nc1c(Cl)cccc1Cl)c1cc(-c2cccc(O)c2)on1	/	/	-1.6%	12.6µM*	62.4%	i
Cc1cnc(Nc2ccc(OCCN3CCCC3)cc2)nc1Nc1cccc(S(=O)(=O)NC(C)(C)C)c1	/	/	/	/	/	32.5%
Cc1cc(Cl)ccc1NC(=O)CN1C(=O)C(=O)c2ccccc21	?	?	10.4µM*	-16.2%	-8.4%	-7.4%
CCN1CCN(c2ccc(Nc3cc(N(C)C(=O)Nc4c(Cl)c(OC)cc(OC)c4Cl)ncn3)cc2)CC1	/	/	/	/	/	1.9%
Cc1cccc2c1-c1sc(C(=O)NCCc3ccc(Cl)cc3)cc1CO2	31.6µM*	?	?	?	0.3%	-23.8%
O=C(C1CCN(c2ncnc3c2nc2n3CCCCC2)CC1)N1CCN(c2cccc(Cl)c2)CC1	-27.6%	?	-10.4%	-23.5%	7.3%	-29.8%
CCN1CCC(n2cc(CNc3cc(Cl)c4ncc(C#N)c(Nc5ccc(F)c(Cl)c5)c4c3)nn2)CC1	/	/	/	/	/	-1.5%
CCCCc1ccc(NS(=O)(=O)c2ccc(C)c(C(=O)N3CCN(c4cccc(C)c4C)CC3)c2)cc1	/	/	/	/	/	14.3%
CCCS(=O)(=O)Nc1ccc(F)c(C(=O)c2c[nH]c3ncc(Cl)cc23)c1F	/	/	/	/	/	-9.4%
CC(C)c1c(C(=O)Nc2ccccc2)c(-c2ccccc2)c(-c2ccc(F)cc2)n1CC[C@H](O)C[C@@H](O)CC(=O)O	/	/	/	/	/	-19.4%
COc1ccc(NC(=O)CCc2c(C)nn(-c3ccc(N4CCCCC4)nn3)c2C)cc1Cl	/	/	5.7%	?	10µM*	11.9%
COc1ccc(N2CCN(CCCNC(=O)c3ccc4nc(CCc5ccccc5)oc4c3)CC2)cc1	-27.8%	?	-17.7%	-20.5%	-18.5%	i
CCCCNC(=O)c1ccc2c(c1)N=C(CC)c1ccccc1S2	?	12.4µM*	?	?	-2.6%	5.8%
CCN(CC)CCOC(=O)c1ccc(NC(=O)CSc2cc(=O)n(CC)c3ccccc23)cc1	?	?	-1.4%	2.51µM*	4.3%	-5.6%
CCOC(=O)c1cccc(NC(=O)c2ccc3c(Cl)c4c(nc3c2)CCC4)c1	4.3%	-13.1%	?	0.398µM*	?	-3.7%
CN(C)Cc1cccc(N=C(c2ccccc2)c2c(O)[nH]c3cc(C(=O)N(C)C)ccc23)c1	/	/	/	/	/	14.3%
CCOc1ccc(NC(=O)c2sc3nc4c(cc3c2N)CCCCCC4)cc1	-0.1%	?	20.7µM*	-14.3%	-15.6%	7.3%
COc1ccccc1NC(CC(=O)c1ccccc1)C(=O)OCC(=O)c1ccc(C)c(C)c1 (configuration not stated)	/	/	/	/	17.8µM*	/
COC(=O)c1ccc(NC(=O)CC2Nc3cc(C)c(C)cc3NC2=O)cc1 (configuration not stated)	2.0%	-16.3%	-7.9%	2.2%	-7.0%	4.47µM*
CC(=O)N1CCCc2cc(S(=O)(=O)N(CCN(C)C)Cc3ccccc3)ccc21	6.9%	-28.2%	-8.0%	10µM*	-10.0%	-1.9%
COC(=O)c1c(SCC(=O)Nc2cc(F)ccc2F)[nH]c2ccc(C)cc2c1=O	?	-15.2%	2.3%	?	?	98.4%
O=C(/C=C/Nc1ccccc1C(=O)O)c1cccs1	/	/	/	/	35.5µM*	/
SMILES	S16 viability	PMP22 txn prim	pS6 MEF inh	p53null 39C tox	p53null 32C tox	OvCa metastasis
Cc1cccc(NC(=O)CSc2ncc(-c3ccc(Br)cc3)[nH]2)c1	-16.4%	-7.4%	-27.5%	20µM*	-2.7%	-5.3%
COC(=O)C=CC(=O)OC	/	/	/	/	/	14.6%
CCNC(=O)C1CCCN(c2nnc(C)c3c(C)n(-c4ccc(C)cc4)nc23)C1 (configuration not stated)	-12.1%	-29.5%	-3.4%	-17.6%	1.7%	-18.4%
CC1(C)S[C@H]2[C@H](NC(=O)[C@@H](N)c3ccc(O)cc3)C(=O)N2[C@@H]1C(=O)O	/	/	/	/	/	3.5%
O=C1C2=C(Nc3ccccc3SC2c2ccccc2C(F)(F)F)c2ccccc21 (configuration not stated)	?	12.7µM*	?	?	-17.0%	i
CC1CCN(c2nc(-c3ccc(Br)cc3)nc3ccccc23)CC1	18.2%	8.3%	0.8%	14.5%	1.2%	i
O=C(O)C1(Cc2cccc(Nc3nccs3)n2)CCC(Oc2cccc(Cl)c2F)CC1 (configuration not stated)	/	/	/	/	/	15.8%
COc1ccc(Cn2c(=O)n(-c3ccc(OC)cc3)c(=O)c3c2c2cc(OC)ccc2n3C)cc1	2.8%	-36.5%	0.2%	8.1%	7.2%	7.2%
COc1ccccc1NC(=O)c1c(NCc2ccc(OC)c(OC)c2OC)sc2c1CCCC2	?	5.02µM*	-10.1%	26.7%	35.3%	12.5%
COc1ccc(CNS(=O)(=O)c2ccc(-c3cc(C(F)(F)F)on3)s2)cc1OC	?	20µM*	-10.4%	-4.4%	-2.0%	-1.9%
COc1ccc(/C=C\c2onc(C)c2S(=O)(=O)N2CCC(C(=O)Nc3ccc(C)c(F)c3)CC2)cc1	-2.2%	?	1.4%	9.9%	6.2%	4.9%
Cc1ccccc1C(=O)Nc1ccc(C(=O)N2CCCC(O)c3cc(Cl)ccc32)c(C)c1 (configuration not stated)	/	/	/	/	/	5.5%
COc1ccc(-c2cc(C(F)(F)F)nc(-n3nc(C(F)(F)F)cc3C)n2)cc1	7.4%	?	?	6.3%	1.4%	-15.7%
Cc1ccc(-c2c(C)n3c4c(=O)n(C)c(=O)n(C)c4nc3n2CCO)cc1	?	4.8µM*	-29.3%	-3.8%	-4.2%	3.7%
CC(C)c1ccc(C2=CC(c3cccc(Cl)c3)n3c(nc4ccccc43)N2)cc1 (configuration not stated)	-19.3%	?	-4.5%	?	22.4µM*	-9.6%
